# The panel holds about 83,000 compounds, 20% with a hit somewhere; the sample as a whole holds those more often.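 Compound tested at a single concentration for 48 hours in 96-well plates; a percent growth value below 10 was scored as active.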 Unmarked numbers belong to inactive results. Activity calls are given as the source filed them.
# System: NCI-H522 lung
# Test: NCI-60 one-dose screen, 48 h (100 = growth as untreated, 0 = no growth, -100 = all killed)
# Conditions: 10 µM unless noted
row,Compound,growth
1,COc1ccc2c(c1)OC1=C(C(=O)OC1)C2c1cc(OC)c2c(c1)OCO2 (stereo not drawn),4.87% (active)
2,Cc1cccc(/C=N/Nc2cc(C)c3cccc(C)c3n2)n1,87%
3,COc1ccc(C2C=C(c3ccc(Cl)cc3)N=C3SC=C(C)N32)c(Br)c1 (stereo not drawn),23%
4,COC1=C(OC)C(=O)C(CCCCCCCCCC[P+](c2ccccc2)(c2ccccc2)c2ccccc2)=C(C)C1=O,2.62% (active)
5,CC1CN(c2oc(-c3ccccc3)nc2C#N)CC(C)O1 (stereo not drawn),99.4%
6,COc1ccc(Cn2cc3c(c2-c2cc(OC)c(OC)c(OC)c2)CCc2cnoc2-3)cc1,24.7%
7,COc1ccc(C2=C(c3cc(OC)c(OC)c(OC)c3)C(=O)CC2)cc1,-35.5% (active)
8,COc1ccc2c(c1)NC1=C(C(=O)OC1)C2c1cc(OC)c2c(c1)OCO2 (stereo not drawn),-13.1% (active)
9,O=[N+]([O-])c1cc(S(=O)(=O)Oc2ccccc2)ccc1Cl,14.3%
10,COc1cc(NC(N)=NCCC(C)(C)Oc2ccc(C(F)(F)F)cc2)ncc1C#N,-83.7% (active)
11,COc1ccc(Nc2nn3c(-c4ccccc4)cc(-c4ccccc4)nc3c2C(N)=O)c(OC)c1,34.8%
12,CC[N+](CC)=c1cc2oc3cc(N(C)C)ccc3nc-2cc1C,-43.8% (active)
13,COc1ccc(Nc2ncccc2C(=O)NCc2cn(Cc3cccc(Oc4ccccc4)c3)nn2)cc1,26.1%
14,CN(C)CCOC(=O)Nc1ccccc1Cl,106%
15,CN1CCN(Cc2ccc(NC(=O)c3cncc(C#Cc4cnc(N)c5cnccc45)c3)cc2C(F)(F)F)CC1,10.8%
16,CCC1=CCC[C@@]2(C)CCC[C@@]3(C)CCCC(C)(C)[C@]1([O-])[O+]32,93.9%
17,CCNc1nc(S(=O)(=O)CC)nc2ccccc12,81.8%
18,CC12CCC3C4(C)COC(c5ccco5)OC4CCC3(C)C1CC(C1=CCOC1=O)O2 (stereo not drawn),109%
19,Cc1cc(C)n(-c2nnc3n2N=C(c2ccc(-c4ccccc4)cc2)CS3)n1,29.2%
20,N=c1ccc2nc3ccc(N)cc3sc-2c1,12.8%

row,Compound,growth
1,CN(C)CCCC(C#N)c1ccccc1 (stereo not drawn),119%
2,O=S(=O)(NCCCNc1nccc(-n2ccc3cccnc32)n1)c1cccc(C(F)(F)F)c1,98.1%
3,COc1cccc(-c2cc3c(O)cc(C#N)cc3[nH]2)c1,80.2%
4,CCCCCCCCCCCCNC(=O)[C@H]1CSC(c2ccsc2)N1 (stereo partly drawn),32.7%
5,c1ccc(Nc2nc(Nc3ccccc3)nc(Nc3ccccc3)n2)cc1,84.5%
6,O=C(Oc1ccccc1[N+](=O)[O-])C1CCCN1C(=O)OCc1ccccc1 (stereo not drawn),101%
7,O=C(/C=C\c1cccc([N+](=O)[O-])c1)/C=C/c1cccc([N+](=O)[O-])c1,88.2%
8,CCCCCCCCCCCCNC(=O)[C@H]1CSC(c2cc3ccccc3s2)N1 (stereo partly drawn),16%
9,COc1ccc(S(=O)(=O)Nc2cc(/C=C\c3cc(OC)c(OC)c(OC)c3)cc(OC)c2OC)cc1,-21.4% (active)
10,Oc1ccc(Cl)cc1-c1cc(-c2ccc(F)cc2)n[nH]1,60.9%
11,CCCCN(CCCC)C(=O)CC,114%
12,COc1ccc(N2CCN(Cc3cc(C(=O)/C=C/c4c[nH]c5ccccc45)ccc3O)CC2)cc1,95.2%
13,O=C1c2c(c3c4ccccc4n(CCCCCCBr)c3c3[nH]c4ccccc4c23)C(=O)N1O,-7.94% (active)
14,CCCCCCCC[C@@H](O)CC(=O)N[C@@H](CC(N)=O)C(=O)N[C@@H](CCC(N)=O)C(=O)N[C@@H](CC(=O)c1cc(C)cc(O)c1C(=O)c1c(O)cccc1O)CC(C)C,-22.5% (active)
15,S=C(S)NCCc1c[nH]c2ccccc12,79.8%
16,O=C1/C(=C/c2ccccc2)Oc2ccc(O)c(I)c21,84%
17,COc1ccc(C2=CC(c3cc(OC)c(OC)c(OC)c3)NC(=O)N2)cc1OC (stereo not drawn),-8.71% (active)
18,O=C(O)C1CCCCN1c1nc(Cl)nc(Cl)n1 (stereo not drawn),93.3%
19,O=S(=O)(NCCCNc1nccc(-n2ccc3cccnc32)n1)c1ccc(Br)cc1,92.6%

# System: A549/ATCC NSCLC
# Test: as above
# Conditions: 10 µM unless noted
row,Compound,growth
1,COc1ccc2c(c1)OC1=C(C(=O)OC1)C2c1cc(OC)c2c(c1)OCO2 (stereo not drawn),14.4%
2,Cc1cccc(/C=N/Nc2cc(C)c3cccc(C)c3n2)n1,87.8%
3,COc1ccc(C2C=C(c3ccc(Cl)cc3)N=C3SC=C(C)N32)c(Br)c1 (stereo not drawn),36.9%
4,COC1=C(OC)C(=O)C(CCCCCCCCCC[P+](c2ccccc2)(c2ccccc2)c2ccccc2)=C(C)C1=O,-4.09% (active)
5,CC1CN(c2oc(-c3ccccc3)nc2C#N)CC(C)O1 (stereo not drawn),104%
6,COc1ccc(Cn2cc3c(c2-c2cc(OC)c(OC)c(OC)c2)CCc2cnoc2-3)cc1,25.2%
7,COc1ccc(C2=C(c3cc(OC)c(OC)c(OC)c3)C(=O)CC2)cc1,24.7%
8,COc1ccc2c(c1)NC1=C(C(=O)OC1)C2c1cc(OC)c2c(c1)OCO2 (stereo not drawn),12%
9,O=[N+]([O-])c1cc(S(=O)(=O)Oc2ccccc2)ccc1Cl,88.4%
10,COc1cc(NC(N)=NCCC(C)(C)Oc2ccc(C(F)(F)F)cc2)ncc1C#N,-42.6% (active)
11,COc1ccc(Nc2nn3c(-c4ccccc4)cc(-c4ccccc4)nc3c2C(N)=O)c(OC)c1,24%
12,CC[N+](CC)=c1cc2oc3cc(N(C)C)ccc3nc-2cc1C,36.5%
13,COc1ccc(Nc2ncccc2C(=O)NCc2cn(Cc3cccc(Oc4ccccc4)c3)nn2)cc1,49.2%
14,CN(C)CCOC(=O)Nc1ccccc1Cl,112%
15,CN1CCN(Cc2ccc(NC(=O)c3cncc(C#Cc4cnc(N)c5cnccc45)c3)cc2C(F)(F)F)CC1,20%
16,CCC1=CCC[C@@]2(C)CCC[C@@]3(C)CCCC(C)(C)[C@]1([O-])[O+]32,103%
17,CCNc1nc(S(=O)(=O)CC)nc2ccccc12,105%
18,CC12CCC3C4(C)COC(c5ccco5)OC4CCC3(C)C1CC(C1=CCOC1=O)O2 (stereo not drawn),107%
19,Cc1cc(C)n(-c2nnc3n2N=C(c2ccc(-c4ccccc4)cc2)CS3)n1,31.5%
20,N=c1ccc2nc3ccc(N)cc3sc-2c1,7.01% (active)

row,Compound,growth
1,CN(C)CCCC(C#N)c1ccccc1 (stereo not drawn),105%
2,O=S(=O)(NCCCNc1nccc(-n2ccc3cccnc32)n1)c1cccc(C(F)(F)F)c1,101%
3,COc1cccc(-c2cc3c(O)cc(C#N)cc3[nH]2)c1,94.6%
4,CCCCCCCCCCCCNC(=O)[C@H]1CSC(c2ccsc2)N1 (stereo partly drawn),63.7%
5,c1ccc(Nc2nc(Nc3ccccc3)nc(Nc3ccccc3)n2)cc1,79.9%
6,O=C(Oc1ccccc1[N+](=O)[O-])C1CCCN1C(=O)OCc1ccccc1 (stereo not drawn),98.5%
7,O=C(/C=C\c1cccc([N+](=O)[O-])c1)/C=C/c1cccc([N+](=O)[O-])c1,97.1%
8,CCCCCCCCCCCCNC(=O)[C@H]1CSC(c2cc3ccccc3s2)N1 (stereo partly drawn),63.8%
9,COc1ccc(S(=O)(=O)Nc2cc(/C=C\c3cc(OC)c(OC)c(OC)c3)cc(OC)c2OC)cc1,21.2%
10,Oc1ccc(Cl)cc1-c1cc(-c2ccc(F)cc2)n[nH]1,62%
11,CCCCN(CCCC)C(=O)CC,106%
12,COc1ccc(N2CCN(Cc3cc(C(=O)/C=C/c4c[nH]c5ccccc45)ccc3O)CC2)cc1,102%
13,O=C1c2c(c3c4ccccc4n(CCCCCCBr)c3c3[nH]c4ccccc4c23)C(=O)N1O,6.36% (active)
14,CCCCCCCC[C@@H](O)CC(=O)N[C@@H](CC(N)=O)C(=O)N[C@@H](CCC(N)=O)C(=O)N[C@@H](CC(=O)c1cc(C)cc(O)c1C(=O)c1c(O)cccc1O)CC(C)C,60.1%
15,S=C(S)NCCc1c[nH]c2ccccc12,99.4%
16,O=C1/C(=C/c2ccccc2)Oc2ccc(O)c(I)c21,103%
17,COc1ccc(C2=CC(c3cc(OC)c(OC)c(OC)c3)NC(=O)N2)cc1OC (stereo not drawn),19%
18,O=C(O)C1CCCCN1c1nc(Cl)nc(Cl)n1 (stereo not drawn),101%
19,O=S(=O)(NCCCNc1nccc(-n2ccc3cccnc32)n1)c1ccc(Br)cc1,107%

# Source: PubChem BioAssay (NCI)
